An excerpt weighted towards active compounds, which were near 3.5% of everything screened.
GPR151 activ = human GPR151 activation; Q8TDV0; PathHunter beta-arrestin GPR151 cells, luminescence; activation, % at 11.2 µM; actives 1% (n = 650,000); in the data active = activation above about 4.9%;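 note: 0% = median of compound wells and 100% = cells with positive control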
TEAD-YAP block = TEAD-YAP interaction inhibition; actives 1.4% (n = 640,000); HEK-TIYL cells, TEAD-Gal4/YAP UAS-luciferase luminescence; inhibition, % at 9.12 µM; in the data active = inhibition above about 32%;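 note: 0% = median of test compound wells and 100% = reference inhibitor wells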
MITF primary = blocks human microphthalmia-associated transcription factor. O75030. actives 0.91% (n = 650,000). AlphaScreen MITF homodimerization, bead proximity signal. inhibition, % at 2.6 µM; in the data active = inhibition above about 50%;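 note: 0% = vehicle wells with protein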
FBW7 activator = activators of human E3 ligase FBW7; normalized activity (activation), % at 26.1 µM; Q969H0; AID 1259310; actives 0.13% (n = 650,000); AlphaScreen FBW7–phospho-cyclin E peptide binding, activator screen; in the data active = normalized activity above about 1.9%;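 note: purified mutant Fbw7 with reduced substrate affinity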
GPR151 confirm = confirmation of human GPR151 activators; shares compounds with GPR151 activ; GPR151 PathHunter beta-arrestin cells, luminescence, 90 min; % of EA-reagent control over plate median; activation, % at 11.2 µM; 6,700 tested, under 10 active;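 active = mean percent activation across replicates above the confirmation screen cutoff of 4.91%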
GPR119 ag = GPR119 activation, counter-screen for GPR151 activators; shares compounds with GPR151 activ; GPR119 PathHunter beta-arrestin cells, luminescence, 90 min; 0 = compound-well median, 100 = enzyme-acceptor control; activation, % at 11.2 µM; actives 0.3% (n = 6,700); AID 1508611;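 active = mean percent activation in the counterscreen above 29.09%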;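 note: counterscreen on off-target GPR119 to flag nonselective hits from the GPR151 activator screen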
Target sequence (Q8TDV5 whole entry, looked up): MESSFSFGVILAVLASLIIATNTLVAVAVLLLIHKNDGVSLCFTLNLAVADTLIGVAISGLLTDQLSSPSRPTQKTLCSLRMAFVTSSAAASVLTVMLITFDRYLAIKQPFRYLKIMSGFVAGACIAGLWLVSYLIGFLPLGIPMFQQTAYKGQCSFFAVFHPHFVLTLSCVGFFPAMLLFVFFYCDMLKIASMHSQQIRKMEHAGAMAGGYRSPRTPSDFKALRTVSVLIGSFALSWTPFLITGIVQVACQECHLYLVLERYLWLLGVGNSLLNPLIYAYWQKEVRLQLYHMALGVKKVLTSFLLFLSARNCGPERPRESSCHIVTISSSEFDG
* marks the source's active call; other numbers are inactive results; · = no result given; ! = not active in a repeat.

SMILES | GPR151 activ | TEAD-YAP block | MITF primary | FBW7 activator | GPR151 confirm | GPR119 ag
CC(C)CC(=O)NC(=S)Nc1ccc(S(=O)(=O)N=C(N)N)cc1 | 1 | -5 | -14 | 0 | · | ·
O=C(COc1ccc(Br)cc1)N(c1ccccc1)C1C=CS(=O)(=O)C1 (stereo not drawn) | 6.3* | 13 | 2 | 0 | 0 | -1
Cc1c(CNCC2CCCO2)c(C(=O)O)c(C)n1Cc1ccccc1F (stereo not drawn) | -1 | -3 | 9 | 0 | · | ·
Cc1nc(N2CCOCC2)c2oc3ccccc3c2n1 | 7.4* | -3 | 14 | 0 | 0 | 3
Cc1cccc(C(=O)Nc2ccc(F)cc2F)c1[N+](=O)[O-] | 11* | -8 | 1 | 0 | 1 | 7
COc1ccc(NC(=O)c2cc3ccc(OC)cc3oc2=Nc2ccc(C(=O)O)cc2)c(OC)c1 | 11* | 16 | -9 | 0 | 0 | 15
Cn1c(=O)oc2cc(S(=O)(=O)N3CCCC(C(=O)NC4CCCCCCC4)C3)ccc21 (stereo not drawn) | 0 | -6 | 2 | 0 | · | ·
Cc1cc(C)cc(NS(=O)(=O)c2ccc3c(c2)OCCCO3)c1 | 2 | 4 | 0 | 0 | · | ·
C[C@H](NC(N)=O)C(=O)OCC(=O)Nc1ccc2c(c1)CCC2 | -1 | -2 | 3 | 0 | · | ·
O=C(CSc1nc2ccccc2c(=O)n1CC1CCC(C(=O)NCc2ccccc2)CC1)NC1CCCCC1 (stereo not drawn) | 0 | 4 | -11 | 0 | · | ·
CCCn1nnnc1SCC(=O)NNC(=O)c1ccco1 | 0 | 1 | -7 | 0 | · | ·
O=C(NCc1ccccc1)/C(=N\O)c1ccccc1 | 6.2* | -10 | 5 | 0 | -1 | -5
COc1cc(C(=O)NCc2ccc(F)cc2)cc(OC)c1OC | 2 | 2 | 5 | 0 | · | ·
CCOC(=O)COc1ccc2c(-c3cccc([N+](=O)[O-])c3)cc(=O)oc2c1 | -1 | 10 | 14 | 0 | · | ·
CCn1c(SCC(=O)Nc2cccc(C(=O)O)c2)nnc1-c1cccc(C)c1 | 0 | 1 | 7 | 1 | · | ·
Cc1cccnc1C(NC(=O)C1CCN(C(=O)N2CCOCC2)CC1)c1cccs1 (stereo not drawn) | 0 | 6 | 17 | 1 | · | ·
Cc1cc(C)cc(NC(=O)Nc2nnc(N3CCCCC3)s2)c1 | 3 | 0 | -1 | 0 | · | ·
CCOc1cc2c(cc1OC)C(c1ccc(F)c(F)c1)NCC2 (stereo not drawn) | 1 | 7 | 12 | 0 | · | ·
O=C(N[C@@H](Cc1ccccc1)C(=O)O)c1ccc(Cl)cc1Cl | 5.0* | 1 | 11 | 0 | 0 | 2
CCCCCCNC(=O)c1cc(Sc2ccc(Cl)cc2)nc2ccccc12 | 1 | 3 | 2 | 0 | · | ·
O=C(NC(=S)Nc1ncccc1O)c1ccccc1Br | 7.6* | -85 | -4 | 0 | 0 | -8
CCOc1nc(NCCO)nc(Nc2ccc(-c3nc4ccccc4o3)cc2)n1 | 1 | 8 | 2 | 0 | · | ·
Cc1cc(C)c2nc(N(CCn3cccn3)C(=O)C3CC3)sc2c1 | 6.1* | -7 | 9 | 0 | 0 | -2
Cc1cccc(C(=O)Nc2ccc(Br)cc2F)c1[N+](=O)[O-] | 1 | -65 | 1 | 0 | · | ·
CCn1c(=O)c2c(nc3n2CCCN3c2ccccc2)n(C)c1=O | 3 | 3 | 1 | 0 | · | ·
SMILES | GPR151 activ | TEAD-YAP block | MITF primary | FBW7 activator | GPR151 confirm | GPR119 ag
COc1cc(/C=N/NC(=O)c2ccccc2Br)cc(Br)c1O | -1 | -8 | -13 | 0 | · | ·
CCN1CCN(C(=O)CN(C)S(=O)(=O)c2ccc(Cl)cc2)CC1 | 20* | -1 | 8 | 0 | 0 | -2
COc1cc(C=Nc2ccc3[nH]ncc3c2)c([N+](=O)[O-])cc1OC | -1 | -5 | 8 | -1 | · | ·
Cc1cccnc1NC(=S)NC(=O)c1ccccc1Br | 0 | -43 | 10 | 0 | · | ·
CCCCN(CC)C(=O)c1ccc([N+](=O)[O-])cc1 | -1 | -1 | 11 | 0 | · | ·
CC(C)=CC[C@@H](O)C1=CC(=O)c2c(O)ccc(O)c2C1=O | 10.0*! | 8 | 75*! | 0 | 0 | 2
CC(=O)OCCNc1cc(Sc2ccccc2Cl)c2nonc2c1[N+](=O)[O-] | -1 | 4 | 0 | 0 | · | ·
CCOC(=O)c1cnc2c(C)cccc2c1Nc1ccc(N(C)C)cc1 | 3 | -4 | -10 | 0 | · | ·
Cn1c(CNc2nc3ccccc3n2CCN2CCOCC2)nc2ccccc21 | -1 | -13 | 12 | 0 | · | ·
O=C(NCC1CCC2(CCN(CC3CC=CCC3)CC2)O1)c1ccccc1 (stereo not drawn) | 0 | 6 | 5 | 0 | · | ·
COC(=O)CNC(=O)c1ccc([N+](=O)[O-])cc1 | 0 | -2 | 0 | 0 | · | ·
O=C(NCCN1CCN(Cc2ccc(Br)cc2)CC1)C(=O)Nc1ccc(Cl)cc1 | 0 | 4 | 0 | 0 | · | ·
CC1CC(N(C(=O)c2ccc([N+](=O)[O-])cc2)c2ccccc2)c2ccccc2N1C(=O)c1ccc(F)cc1 (stereo not drawn) | 0 | 4 | 26 | 1 | · | ·
OCC1CCN(C2CCCN(Cc3ccc4nsnc4c3)C2)CC1 (stereo not drawn) | 2 | 4 | -2 | 0 | · | ·
COc1ccc(-c2noc(N3CCC(C(=O)NC(C)CCc4ccccc4)CC3)n2)cc1 (stereo not drawn) | 5.1* | -11 | -13 | 0 | -1 | -8
CC(Sc1nnc(NC(=O)c2ccccc2)s1)c1nc2ccccc2c(=O)[nH]1 (stereo not drawn) | 5.7* | -1 | 7 | 0 | 0 | 5
Cc1cc(=O)oc2c1ccc1oc(C(=O)c3ccc(Cl)cc3)c(C)c12 | 5.7* | -5 | -3 | 0 | 0 | 1
CCOC(=O)C1CN(S(=O)(=O)c2ccc(OC)cc2)c2ccccc2O1 (stereo not drawn) | 6.5* | 2 | -9 | 0 | -1 | -10
COc1cccc(C(c2nnnn2C(C)C)N2CCN(c3ccccc3)CC2)c1OC (stereo not drawn) | 5.4* | 0 | 3 | 0 | 1 | 2
Cc1nc2nc(SCC(=O)NC3CCCCC3)nn2c(C)c1Cc1c(F)cccc1Cl | 6.4* | 4 | 8 | 0 | 0 | 2
O=C(Cc1ccc(Cl)cc1Cl)N1CCN(c2ccc(O)cc2)CC1 | 5.2* | -7 | 4 | 1 | 0 | -3
Cc1cc(C)cc(NC(=O)c2sc3ncn(Cc4ccccc4Cl)c(=O)c3c2C)c1 | 1 | -8 | -7 | 0 | · | ·
O=S(=O)(Nn1cnnc1)c1ccc(Br)cc1 | -1 | 13 | 3 | 1 | · | ·
Cc1ccc(NC(=O)Nc2nnc(N3CCCCC3)s2)c(C)c1 | 7.4* | 1 | 4 | 0 | 0 | -3
COc1ccc(C)cc1N(CC(=O)NCCC(C)C)C(=O)c1snc(C(N)=O)c1N | 11* | -2 | -23 | 0 | 1 | 5

Assay outcomes as filed in PubChem.
